# According to PubChem BioAssay AID1159580 (chemical genetic matrix, 2015):
# “And” between values parts separate entries of the source, which are not always exact repeats. Identical values can stand only once. The campaign covered roughly 5,500 compounds. About 2,000 (36%) were called active. About 18% were inconclusive and are not listed. The list shows a part of the results. Unmarked numbers belong to inactive results. Rule as the data show it: active = normalized growth mostly below about 0.91 (no sharp cut-off); inconclusive = no clear call, values can overlap the other calls; inactive = mostly above about 0.92.
# Experiment: chemical genetic growth profiling, strain panel (AID 1159580);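 also: tested at 20 µM; growth read once vehicle control cultures reached saturation at 30 °C; 1 = growth at the plate median or of vehicle wells; lower values mean less growth of the strain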
# Conditions: S. cerevisiae deletion strains, growth OD
compound,measurement,setting,value
COc1ccc([C@@H](C)C(=O)c2ccc(O)cc2O)cc1,normalized growth,"locus YAL021C, strain ccr4, active compounds read low",0.987
same,normalized growth,"locus YAL026C, strain drs2, active compounds read low",0.969
same,normalized growth,"locus YAL030W, strain snc1, active compounds read low",0.983
same,normalized growth,"locus YBL061C, strain skt5, active compounds read low",0.976
same,normalized growth,"locus YBR009C, strain hhf1, active compounds read low",0.962
same,normalized growth,"locus YBR021W, strain FUR4, active compounds read low",0.996
same,normalized growth,"locus YBR023C, strain chs3, active compounds read low",0.974
same,normalized growth,"locus YBR171W, strain sec66, active compounds read low",0.95
same,normalized growth,"locus YBR229C, strain ROT2, active compounds read low",0.982
same,normalized growth,"locus YBR231C, strain swc5, active compounds read low",0.983
same,normalized growth,"locus YBR279W, strain paf1, active compounds read low",0.978
same,normalized growth,"locus YCL011C, strain gbp2, active compounds read low",0.987
same,normalized growth,"locus YCL016C, strain dcc1, active compounds read low",0.985
same,normalized growth,"locus YCL029C, strain bik1, active compounds read low",0.96
same,normalized growth,"locus YCL061C, strain MRC1, active compounds read low",0.994
same,normalized growth,"locus YCL069W, strain vba3, active compounds read low",0.955
same,normalized growth,"locus YCR088W, strain abp1, active compounds read low",0.967
same,normalized growth,"locus YDL005C, strain med2, active compounds read low",0.969
same,normalized growth,"locus YDL035C, strain GPR1, active compounds read low",0.98
same,normalized growth,"locus YDL040C, strain nat1, active compounds read low",0.97
same,normalized growth,"locus YDL074C, strain BRE1, active compounds read low",0.927
same,normalized growth,"locus YDL101C, strain DUN1, active compounds read low",0.955
same,normalized growth,"locus YDL185W, strain tfp1, active compounds read low",0.959
same,normalized growth,"locus YDL192W, strain arf1, active compounds read low",0.931
same,normalized growth,"locus YDR001C, strain nth1, active compounds read low",0.979
same,normalized growth,"locus YDR069C, strain doa4, active compounds read low",0.965
same,normalized growth,"locus YDR101C, strain arx1, active compounds read low",0.961
same,normalized growth,"locus YDR137W, strain rgp1, active compounds read low",0.797 (active)
same,normalized growth,"locus YDR159W, strain sac3, active compounds read low",0.969
same,normalized growth,"locus YDR162C, strain NBP2, active compounds read low",0.937
same,normalized growth,"locus YDR195W, strain ref2",1.11
same,normalized growth,"locus YDR297W, strain sur2, active compounds read low",0.994
same,normalized growth,"locus YDR318W, strain mcm21, active compounds read low",0.93
same,normalized growth,"locus YDR334W, strain swr1, active compounds read low",0.957
same,normalized growth,"locus YDR335W, strain msn5, active compounds read low",0.968
same,normalized growth,"locus YDR388W, active compounds read low",0.969
same,normalized growth,"locus YDR392W, strain spt3, active compounds read low",0.749
same,normalized growth,"locus YDR502C, strain sam2, active compounds read low",0.931
same,normalized growth,"locus YEL003W, strain gim4, active compounds read low",0.962
same,normalized growth,"locus YEL037C, strain rad23, active compounds read low",0.966
same,normalized growth,"locus YEL061C, strain CIN8 (second series), active compounds read low",0.957
same,normalized growth,"locus YER015W, strain faa2, active compounds read low",0.986
same,normalized growth,"locus YER016W, strain bim1, active compounds read low",0.973
same,normalized growth,"locus YER110C, active compounds read low",0.969
same,normalized growth,"locus YER111C, strain swi4, active compounds read low",0.965
same,normalized growth,"locus YER155C, strain BEM2 (second series), active compounds read low",0.952
same,normalized growth,"locus YER155C, strain BEM2, active compounds read low",0.971
same,normalized growth,"locus YER167W, strain BCK2, active compounds read low",0.973
same,normalized growth,"locus YFR010W, strain ubp6, active compounds read low",0.979
same,normalized growth,"locus YGL078C, strain dbp3, active compounds read low",0.981
same,normalized growth,"locus YGL086W, strain mad1, active compounds read low",0.921 (active)
same,normalized growth,"locus YGL167C, strain pmr1, active compounds read low",0.96
same,normalized growth,"locus YGL173C, strain kem1, active compounds read low",0.959
same,normalized growth,"locus YGL227W, strain vid30, active compounds read low",0.983
same,normalized growth,"locus YGL240W, strain doc1, active compounds read low",0.991
same,normalized growth,"locus YGL248W, strain PDE1, active compounds read low",0.939
same,normalized growth,"locus YGL253W, strain hxk2, active compounds read low",0.976
same,normalized growth,"locus YGR135W, strain pre9, active compounds read low",0.948
same,normalized growth,"locus YGR252W, strain gcn5, active compounds read low",0.92
same,normalized growth,"locus YHR013C, strain ard1, active compounds read low",0.944
same,normalized growth,"locus YHR027C, strain rpn1, active compounds read low",0.964
same,normalized growth,"locus YHR030C, strain SLT2, active compounds read low",0.991 and 0.996
same,normalized growth,"locus YHR079C, strain IRE1 (second series), active compounds read low",0.971
same,normalized growth,"locus YHR079C, strain IRE1, active compounds read low",0.978
same,normalized growth,"locus YHR094C, strain hxt1, active compounds read low",0.977
same,normalized growth,"locus YHR129C, strain ARP1, active compounds read low",0.959
same,normalized growth,"locus YHR142W, strain chs7, active compounds read low",0.929
same,normalized growth,"locus YHR200W, strain rpn10, active compounds read low",0.982
same,normalized growth,"locus YIL066C, strain RNR3, active compounds read low",0.961
same,normalized growth,"locus YIL073C, strain SPO22, active compounds read low",0.955
same,normalized growth,"locus YIL125W, strain kgd1, active compounds read low",0.98
same,normalized growth,"locus YIR030C, strain dcg1, active compounds read low",0.973
same,normalized growth,"locus YJL092W, strain hpr5, active compounds read low",0.978
same,normalized growth,"locus YJL095W, strain BCK1 (second series), active compounds read low",0.987
same,normalized growth,"locus YJL095W, strain BCK1, active compounds read low",0.864 and 0.977
same,normalized growth,"locus YJL115W, strain asf1, active compounds read low",0.98
same,normalized growth,"locus YJL129C, strain trk1, active compounds read low",0.878
same,normalized growth,"locus YJL134W, strain LCB3, active compounds read low",0.989
same,normalized growth,"locus YJL154C, strain vps35, active compounds read low",0.955
same,normalized growth,"locus YJL164C, strain tpk1, active compounds read low",0.965
same,normalized growth,"locus YJL166W, strain qcr8, active compounds read low",0.965
same,normalized growth,"locus YJL168C, strain set2, active compounds read low",0.97
same,normalized growth,"locus YJL187C, strain SWE1 (second series), active compounds read low",0.953
same,normalized growth,"locus YJL187C, strain SWE1, active compounds read low",0.97
same,normalized growth,"locus YJR043C, strain POL32, active compounds read low",1.03
same,normalized growth,"locus YJR066W, strain TOR1, active compounds read low",0.873
same,normalized growth,"locus YKL009W, strain mrt4, active compounds read low",0.963
same,normalized growth,"locus YKL068W, active compounds read low",0.974
same,normalized growth,"locus YKL085W, strain MDH1 (second series), active compounds read low",0.97
same,normalized growth,"locus YKL085W, strain MDH1, active compounds read low",0.97
same,normalized growth,"locus YKL160W, strain elf1, active compounds read low",0.975
same,normalized growth,"locus YKR001C, strain vps1, active compounds read low",0.798 (active)
same,normalized growth,"locus YKR026C, strain gcn3, active compounds read low",0.97
same,normalized growth,"locus YKR091W, strain srl3, active compounds read low",0.981
same,normalized growth,"locus YLL001W, strain dnm1, active compounds read low",0.966
same,normalized growth,"locus YLL026W, active compounds read low",0.988
same,normalized growth,"locus YLL041C, strain sdh2, active compounds read low",0.953
same,normalized growth,"locus YLR027C, strain aat2, active compounds read low",0.991
same,normalized growth,"locus YLR039C, strain RIC1, active compounds read low",1.57 [resistant] (active)
same,normalized growth,"locus YLR058C, strain SHM2, active compounds read low",0.977
same,normalized growth,"locus YLR102C, strain apc9, active compounds read low",0.969
same,normalized growth,"locus YLR113W, strain HOG1, active compounds read low",1.01
same,normalized growth,"locus YLR221C, strain rsa3, active compounds read low",0.971
same,normalized growth,"locus YLR258W, strain gsy2, active compounds read low",0.954
same,normalized growth,"locus YLR262C, strain YPT6 (second series), active compounds read low",0.788 (active)
same,normalized growth,"locus YLR262C, strain YPT6, active compounds read low",0.738
same,normalized growth,"locus YLR268W, strain sec22, active compounds read low",0.968
same,normalized growth,"locus YLR320W, strain mms22, active compounds read low",0.895
same,normalized growth,"locus YLR330W, strain CHS5, active compounds read low",0.888 (active)
same,normalized growth,"locus YLR342W, strain FKS1, active compounds read low",0.96
same,normalized growth,"locus YLR357W, strain rsc2, active compounds read low",1.03
same,normalized growth,"locus YLR370C, strain arc18, active compounds read low",0.974
same,normalized growth,"locus YLR371W, strain rom2, active compounds read low",0.921
same,normalized growth,"locus YLR384C, strain iki3, active compounds read low",0.982
same,normalized growth,"locus YLR418C, strain cdc73, active compounds read low",0.796 (active)
same,normalized growth,"locus YML016C, strain PPZ1, active compounds read low",0.981
same,normalized growth,"locus YML032C, strain rad52, active compounds read low",0.919
same,normalized growth,"locus YML120C, strain ndi1, active compounds read low",0.976
same,normalized growth,"locus YML124C, strain tub3, active compounds read low",0.968
same,normalized growth,"locus YMR058W, strain fet3, active compounds read low",0.979
same,normalized growth,"locus YMR078C, strain ctf18, active compounds read low",0.955
same,normalized growth,"locus YMR125W, strain sto1, active compounds read low",0.961
same,normalized growth,"locus YMR129W, active compounds read low",0.983
same,normalized growth,"locus YMR205C, strain PFK2, active compounds read low",0.914
same,normalized growth,"locus YMR223W, strain ubp8, active compounds read low",0.944
same,normalized growth,"locus YMR231W, strain pep5, active compounds read low",0.972
same,normalized growth,"locus YMR307W, strain GAS1, active compounds read low",0.692
same,normalized growth,"locus YNL067W, strain RPL9B, active compounds read low",0.967
same,normalized growth,"locus YNL071W, strain lat1, active compounds read low",0.948
same,normalized growth,"locus YNL153C, strain GIM3, active compounds read low",0.953
same,normalized growth,"locus YNL183C, strain NPR1, active compounds read low",0.915
same,normalized growth,"locus YNL209W, strain ssb2, active compounds read low",0.975
same,normalized growth,"locus YNL233W, strain BNI4, active compounds read low",0.934
same,normalized growth,"locus YNL248C, strain rpa49, active compounds read low",0.976
same,normalized growth,"locus YNL250W, strain rad50, active compounds read low",1.01
same,normalized growth,"locus YNL271C, strain bni1, active compounds read low",0.975
same,normalized growth,"locus YNL298W, strain CLA4, active compounds read low",0.945
same,normalized growth,"locus YNL307C, strain MCK1, active compounds read low",0.761 (active)
same,normalized growth,"locus YNL322C, strain KRE1 (second series), active compounds read low",0.986
same,normalized growth,"locus YNR049C, strain mso1, active compounds read low",0.963
same,normalized growth,"locus YNR052C, strain pop2, active compounds read low",0.943
same,normalized growth,"locus YOL012C, strain htz1",1.31
same,normalized growth,"locus YOL147C, strain pex11, active compounds read low",0.931 (active)
same,normalized growth,"locus YOR001W, strain rrp6, active compounds read low",0.953
same,normalized growth,"locus YOR061W, strain CKA2, active compounds read low",0.999
same,normalized growth,"locus YOR069W, strain VPS5, active compounds read low",0.974
same,normalized growth,"locus YOR070C, strain gyp1, active compounds read low",0.987
same,normalized growth,"locus YOR080W, strain dia2, active compounds read low",0.975
same,normalized growth,"locus YOR083W, strain WHI5, active compounds read low",0.973
same,normalized growth,"locus YOR106W, strain vam3, active compounds read low",0.97
same,normalized growth,"locus YOR136W, strain idh2, active compounds read low",0.967
same,normalized growth,"locus YOR144C, strain elg1, active compounds read low",0.961
same,normalized growth,"locus YOR184W, strain ser1, active compounds read low",0.866 (active)
same,normalized growth,"locus YOR231W, strain MKK1, active compounds read low",0.953
same,normalized growth,"locus YOR265W, strain rbl2, active compounds read low",0.969
same,normalized growth,"locus YOR270C, strain vph1, active compounds read low",0.737 (active)
same,normalized growth,"locus YOR290C, strain snf2, active compounds read low",0.982
same,normalized growth,"locus YOR316C, strain cot1, active compounds read low",0.979
same,normalized growth,"locus YPL051W, strain arl3, active compounds read low",0.975
same,normalized growth,"locus YPL078C, strain atp4, active compounds read low",0.958
same,normalized growth,"locus YPL106C, strain sse1, active compounds read low",1.02
same,normalized growth,"locus YPL240C, strain hsp82, active compounds read low",0.965
same,normalized growth,"locus YPL241C, strain CIN2, active compounds read low",0.971
same,normalized growth,"locus YPL256C, strain CLN2, active compounds read low",0.969
same,normalized growth,"locus YPR119W, strain clb2, active compounds read low",0.966
same,normalized growth,"locus YPR141C, strain kar3, active compounds read low",0.98
same,normalized growth,"locus YPR163C, strain tif3, active compounds read low",0.86 (active)
same,normalized growth,"locus YPR167C, strain met16, active compounds read low",0.965
same,normalized growth,"strain wtn01, active compounds read low",0.94
